These results are taken from ChEMBL document CHEMBL3988442, “University of Dundee, Small-Polar-MMV Screening Library” (2021).

Design in all cases: scale not given: direction of the effect not stated beside the values
Assay [1] addresses Protein translocase subunit SecA (Escherichia coli (strain K12)) (UniProt P10408). The assay can be described thus: Assay to Identify E. coli SecA ATPase Inhibitors. Conditions: 30 µM. The format is functional.
Assay [2] deals with T1, Ubiquitin-activating enzyme e1, putative (Leishmania donovani (strain BPK282A1)) (UniProt E9BSI1).
T1 sequence (whole entry): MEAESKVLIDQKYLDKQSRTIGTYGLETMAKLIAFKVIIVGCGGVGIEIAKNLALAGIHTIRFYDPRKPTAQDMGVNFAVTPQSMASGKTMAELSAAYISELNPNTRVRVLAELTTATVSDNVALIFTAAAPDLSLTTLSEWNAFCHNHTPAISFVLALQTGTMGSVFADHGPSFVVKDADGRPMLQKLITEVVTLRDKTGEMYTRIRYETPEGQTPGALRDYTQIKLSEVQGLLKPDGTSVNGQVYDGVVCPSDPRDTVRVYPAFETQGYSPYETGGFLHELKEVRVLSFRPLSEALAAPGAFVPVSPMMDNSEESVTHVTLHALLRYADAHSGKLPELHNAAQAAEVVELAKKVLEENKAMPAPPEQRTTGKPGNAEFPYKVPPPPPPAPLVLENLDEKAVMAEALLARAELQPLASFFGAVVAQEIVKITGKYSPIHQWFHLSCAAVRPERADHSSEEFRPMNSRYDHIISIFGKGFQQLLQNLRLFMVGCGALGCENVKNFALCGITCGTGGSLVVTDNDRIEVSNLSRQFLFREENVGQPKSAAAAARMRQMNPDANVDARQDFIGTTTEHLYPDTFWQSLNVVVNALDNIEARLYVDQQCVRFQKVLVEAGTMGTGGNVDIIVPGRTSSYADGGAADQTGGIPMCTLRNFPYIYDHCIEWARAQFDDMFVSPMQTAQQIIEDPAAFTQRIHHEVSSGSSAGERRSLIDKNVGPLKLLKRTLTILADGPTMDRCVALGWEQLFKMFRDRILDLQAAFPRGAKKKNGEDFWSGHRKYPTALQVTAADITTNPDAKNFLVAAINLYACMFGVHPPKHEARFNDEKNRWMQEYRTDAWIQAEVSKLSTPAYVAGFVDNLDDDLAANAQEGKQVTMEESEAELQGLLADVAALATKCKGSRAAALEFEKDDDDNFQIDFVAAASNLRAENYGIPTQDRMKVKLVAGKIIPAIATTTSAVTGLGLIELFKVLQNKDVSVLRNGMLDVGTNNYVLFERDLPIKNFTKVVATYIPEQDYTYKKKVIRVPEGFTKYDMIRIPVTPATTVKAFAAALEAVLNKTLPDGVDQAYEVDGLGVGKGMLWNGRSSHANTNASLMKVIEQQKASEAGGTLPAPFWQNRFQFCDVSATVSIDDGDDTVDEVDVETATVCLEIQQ
The assay can be described thus: Leishmania donovani Ubiquitin Activating Enzyme (LdE1). Conditions: 30 µM. In kind it is functional.

Assay [3] deals with AMP-activated protein kinase, AMPK (Homo sapiens) (UniProt P54646+O43741+P54619+Q9UGJ0+Q9Y478+Q13131+Q9UGI9). The assay can be described thus: AMP-dependent Kinase enzyme assay. An in vitro enzyme assay that detects ADP turnover that is directly proportional to AMPK activity. This uses naive AMPK that is activated during the assay with MK-8722. Conditions: 30 µM. The format is functional.

Assay [4] deals with Sialic acid-binding Ig-like lectin 9 (Homo sapiens) (UniProt Q9Y336). The assay can be described thus: Hs-Siglec9 ALPHAscreen SOP 20170721. Conditions: 10 µM. For orientation: Alpha assays give light when donor and acceptor beads are brought close together.
Chain of Sialic acid-binding Ig-like lectin 9 (Homo sapiens) (Q9Y336 whole entry): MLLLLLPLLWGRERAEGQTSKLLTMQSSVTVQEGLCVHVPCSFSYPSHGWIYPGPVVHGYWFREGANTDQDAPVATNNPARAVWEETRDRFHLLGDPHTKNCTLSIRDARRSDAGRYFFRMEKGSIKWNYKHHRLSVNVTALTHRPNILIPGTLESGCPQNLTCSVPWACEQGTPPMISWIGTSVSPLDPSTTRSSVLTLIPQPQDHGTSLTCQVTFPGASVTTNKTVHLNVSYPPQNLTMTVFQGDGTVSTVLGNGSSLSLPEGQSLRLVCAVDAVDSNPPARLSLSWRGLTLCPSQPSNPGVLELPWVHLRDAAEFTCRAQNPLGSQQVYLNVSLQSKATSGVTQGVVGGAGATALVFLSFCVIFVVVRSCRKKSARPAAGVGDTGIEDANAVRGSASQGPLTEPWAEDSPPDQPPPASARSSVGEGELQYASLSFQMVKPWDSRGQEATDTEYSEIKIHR
The test system of assay [5] is Trypanosoma cruzi. The assay can be described thus: Trypanosoma cruzi phosphomannomutase and mannose-1-phosphate guanylyltransferase assay. In kind it is functional. Conditions: 10 µM.
Assay [6] concerns the target T2, Arginase-2, mitochondrial (Homo sapiens) (UniProt P78540).
T2 sequence (whole entry): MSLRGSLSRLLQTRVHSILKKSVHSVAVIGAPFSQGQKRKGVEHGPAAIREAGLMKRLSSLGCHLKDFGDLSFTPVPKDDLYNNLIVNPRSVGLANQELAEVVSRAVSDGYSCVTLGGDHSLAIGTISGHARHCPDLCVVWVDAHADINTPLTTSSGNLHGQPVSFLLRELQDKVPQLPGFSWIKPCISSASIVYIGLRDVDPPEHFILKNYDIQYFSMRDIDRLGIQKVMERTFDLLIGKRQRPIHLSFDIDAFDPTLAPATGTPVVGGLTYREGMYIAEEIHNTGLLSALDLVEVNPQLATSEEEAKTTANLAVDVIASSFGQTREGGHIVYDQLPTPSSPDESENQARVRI
The assay can be described thus: in vitro enzyme assay to detect the production of urea directly proportional to the activity of Arginase II. Also: in the data most compounds retested in dose-response had high values. The format is functional. Conditions: 33.3 µM.

Assay [7] deals with T3, Proteasome subunit beta (Trypanosoma cruzi) (UniProt O96673).
T3 sequence (whole entry): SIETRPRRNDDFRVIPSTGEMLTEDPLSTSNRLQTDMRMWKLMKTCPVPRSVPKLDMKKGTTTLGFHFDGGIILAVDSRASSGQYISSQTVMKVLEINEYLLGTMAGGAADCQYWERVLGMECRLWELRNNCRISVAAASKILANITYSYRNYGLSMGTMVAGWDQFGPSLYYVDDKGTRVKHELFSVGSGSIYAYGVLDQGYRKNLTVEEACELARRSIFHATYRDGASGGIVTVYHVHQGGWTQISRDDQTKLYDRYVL
The assay can be described thus: Trypanosoma cruzi proteasome chymotrypsin-like activity (TcProtChymo) assay. Also: in the data most compounds retested in dose-response had high values. The format is functional. The note with it: 9.37 µM.

For assay [8], the species on record is Homo sapiens. The assay can be described thus: To identify inhibition of the IFN signalling (Jak-Stat) pathway via expression of an eGFP reporter gene under the control of an IFN-stimulated response element (ISRE) containing MxA promoter. Conditions: 30 µM. The format is functional.
The target in assay [9] is T4, Tyrosyl-tRNA synthetase, putative (Trypanosoma cruzi (strain CL Brener)) (UniProt Q4DSP6).
T4 sequence (whole entry): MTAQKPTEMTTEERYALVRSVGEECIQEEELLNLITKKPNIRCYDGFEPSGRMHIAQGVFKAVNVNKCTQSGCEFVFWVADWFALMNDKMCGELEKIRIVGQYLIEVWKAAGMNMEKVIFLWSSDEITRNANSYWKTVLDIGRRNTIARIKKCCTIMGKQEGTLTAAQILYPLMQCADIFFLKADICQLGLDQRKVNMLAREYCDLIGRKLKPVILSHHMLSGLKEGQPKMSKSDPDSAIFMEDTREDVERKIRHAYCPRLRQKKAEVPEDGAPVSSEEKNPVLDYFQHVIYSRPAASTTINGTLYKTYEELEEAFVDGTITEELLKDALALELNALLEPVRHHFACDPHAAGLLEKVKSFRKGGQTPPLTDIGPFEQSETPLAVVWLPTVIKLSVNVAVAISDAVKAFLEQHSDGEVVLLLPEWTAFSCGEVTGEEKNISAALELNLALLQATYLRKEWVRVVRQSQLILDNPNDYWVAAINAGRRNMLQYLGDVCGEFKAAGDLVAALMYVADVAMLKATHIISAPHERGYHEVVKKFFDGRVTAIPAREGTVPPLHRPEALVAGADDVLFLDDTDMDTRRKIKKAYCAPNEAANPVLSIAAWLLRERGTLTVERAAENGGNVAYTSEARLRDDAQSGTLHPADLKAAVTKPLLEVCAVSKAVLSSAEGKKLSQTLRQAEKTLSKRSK
The assay can be described thus: Trypanosoma cruzi tyrosyl tRNA synthetase (TcYRS) _High Tyrosine SOP. Also: in the data most compounds retested in dose-response had high values. The note with it: 30 µM. In kind it is functional.

Assay [10] addresses T4, Tyrosyl-tRNA synthetase, putative (Trypanosoma cruzi (strain CL Brener)). The assay can be described thus: Trypanosoma cruzi tyrosyl tRNA synthetase (TcYRS) SOP. In kind it is functional. The note with it: 30 µM.
In assay [11] the target is Chromo domain-containing protein 1 (Saccharomyces cerevisiae (strain ATCC 204508 / S288c) (Baker's yeast)) (UniProt P32657). The assay can be described thus: ScCHD-1 Enzyme Inhibition Assay. Also: in the data most compounds retested in dose-response had high values. In kind it is functional. Conditions: 30 µM.
Chain of Chromo domain-containing protein 1 (Saccharomyces cerevisiae (strain ATCC 204508 / S288c) (Baker's yeast)) (P32657 whole entry, the tested form may be a part): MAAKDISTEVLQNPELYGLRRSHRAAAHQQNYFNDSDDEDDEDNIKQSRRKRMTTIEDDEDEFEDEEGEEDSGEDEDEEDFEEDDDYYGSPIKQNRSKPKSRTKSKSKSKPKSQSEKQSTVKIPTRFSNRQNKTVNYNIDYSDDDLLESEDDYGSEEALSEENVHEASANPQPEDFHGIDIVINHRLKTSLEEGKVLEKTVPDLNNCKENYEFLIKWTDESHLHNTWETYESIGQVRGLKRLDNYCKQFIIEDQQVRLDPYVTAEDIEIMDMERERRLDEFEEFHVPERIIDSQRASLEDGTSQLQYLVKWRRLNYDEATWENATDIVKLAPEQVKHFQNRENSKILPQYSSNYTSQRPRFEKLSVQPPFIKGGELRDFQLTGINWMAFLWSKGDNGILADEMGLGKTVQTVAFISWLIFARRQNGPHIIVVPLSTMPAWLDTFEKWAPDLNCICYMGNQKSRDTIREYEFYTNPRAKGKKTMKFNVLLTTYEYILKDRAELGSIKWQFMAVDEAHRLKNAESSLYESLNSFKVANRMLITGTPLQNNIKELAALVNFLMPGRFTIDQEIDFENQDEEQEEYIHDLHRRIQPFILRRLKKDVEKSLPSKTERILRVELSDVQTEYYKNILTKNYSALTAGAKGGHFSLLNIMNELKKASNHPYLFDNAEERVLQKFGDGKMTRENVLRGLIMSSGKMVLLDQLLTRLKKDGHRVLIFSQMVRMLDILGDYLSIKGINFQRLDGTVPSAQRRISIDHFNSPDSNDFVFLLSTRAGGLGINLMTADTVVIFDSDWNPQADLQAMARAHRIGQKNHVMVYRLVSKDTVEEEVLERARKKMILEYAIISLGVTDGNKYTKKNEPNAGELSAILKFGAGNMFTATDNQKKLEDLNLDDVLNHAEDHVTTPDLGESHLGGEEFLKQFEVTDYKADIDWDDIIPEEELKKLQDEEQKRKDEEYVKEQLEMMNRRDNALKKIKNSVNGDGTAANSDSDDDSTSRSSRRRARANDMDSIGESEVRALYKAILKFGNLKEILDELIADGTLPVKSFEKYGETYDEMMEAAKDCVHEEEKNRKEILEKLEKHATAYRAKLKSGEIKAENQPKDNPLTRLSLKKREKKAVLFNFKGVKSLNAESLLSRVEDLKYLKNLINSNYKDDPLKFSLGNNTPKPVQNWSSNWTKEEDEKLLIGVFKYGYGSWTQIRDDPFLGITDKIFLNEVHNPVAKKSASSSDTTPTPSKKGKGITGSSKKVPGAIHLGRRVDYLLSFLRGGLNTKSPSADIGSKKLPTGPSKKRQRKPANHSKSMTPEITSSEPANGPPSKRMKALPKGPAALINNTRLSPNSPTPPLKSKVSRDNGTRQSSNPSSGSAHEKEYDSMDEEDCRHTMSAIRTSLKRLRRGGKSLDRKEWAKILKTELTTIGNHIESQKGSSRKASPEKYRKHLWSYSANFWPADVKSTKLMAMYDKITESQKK

For some of these results: Entries with a potency or affinity are not part of this list.

Chain of Protein translocase subunit SecA (Escherichia coli (strain K12)) (P10408 whole entry): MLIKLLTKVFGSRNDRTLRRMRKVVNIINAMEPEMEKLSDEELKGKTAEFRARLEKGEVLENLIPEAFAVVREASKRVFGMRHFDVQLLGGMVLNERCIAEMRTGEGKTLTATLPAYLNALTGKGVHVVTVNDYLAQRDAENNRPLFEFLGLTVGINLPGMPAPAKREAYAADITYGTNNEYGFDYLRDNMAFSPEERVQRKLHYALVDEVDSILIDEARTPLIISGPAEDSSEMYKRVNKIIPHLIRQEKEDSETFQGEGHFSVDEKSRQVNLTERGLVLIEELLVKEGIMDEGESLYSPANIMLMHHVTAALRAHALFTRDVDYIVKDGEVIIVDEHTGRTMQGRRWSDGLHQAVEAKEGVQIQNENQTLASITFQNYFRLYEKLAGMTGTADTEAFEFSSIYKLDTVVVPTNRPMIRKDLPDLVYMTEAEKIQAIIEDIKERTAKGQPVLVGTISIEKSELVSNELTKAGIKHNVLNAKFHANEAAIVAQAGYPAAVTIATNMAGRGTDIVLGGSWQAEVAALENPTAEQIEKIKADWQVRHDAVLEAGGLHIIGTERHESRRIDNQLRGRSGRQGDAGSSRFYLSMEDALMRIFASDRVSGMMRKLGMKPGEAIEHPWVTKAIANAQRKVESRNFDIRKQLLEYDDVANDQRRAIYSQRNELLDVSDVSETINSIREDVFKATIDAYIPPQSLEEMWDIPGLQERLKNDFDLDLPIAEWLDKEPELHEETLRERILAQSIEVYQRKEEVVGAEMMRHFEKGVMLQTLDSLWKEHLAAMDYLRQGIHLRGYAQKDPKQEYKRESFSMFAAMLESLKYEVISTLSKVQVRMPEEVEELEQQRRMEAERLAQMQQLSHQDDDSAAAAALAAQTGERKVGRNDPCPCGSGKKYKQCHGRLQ

On to `COc1ccc2c(c1)CCN(CCC(=O)NC1CCCCC1)CC2`, for which the Percent Effect in assay [1] was -1.36%; in assay [2] it was 2.7%; in assay [3] it was -5.04%; in [4] it was 1.78%; in assay [5] it was 5.41%; in assay [6] it was -1.43%. In addition, the Percent Effect in [7] is 15.3%; in assay [8], 14.6%; in assay [9], 6.88%; in [10] it was 12.2%; in [11] it was -1.4%.
`COc1cccc(OCC(=O)NS(=O)(=O)c2ccc(C)s2)c1`: the Percent Effect was -3.05% in assay [1]; 15.2% in assay [2]; -2.9% in [3]; -5.56% in assay [4]; 5.19% in assay [5]; 5.32% in assay [6]. The Percent Effect in [7] is 10.4%; in assay [8] it was 15.6%; in [9] it was 2.46%; in [10] it was 16.5%; in assay [11], -4.35%.
Take `COCCNC(=O)C1(c2ccccc2C)CCOCC1`: the Percent Effect in assay [1] was -6.97%; in assay [2], 2.7%; in assay [3], -2.99%; in [4] it was -1.02%; in assay [5] it was -5%; in assay [6] it was 4.81%. Also, the Percent Effect was 0.18% in [7]; 13.2% in [8]; 0.493% in [9]; -6.17% in assay [10]; -1.03% in assay [11].
For `CCN(CC)C(=O)CCn1ncc2c(Cl)cccc21`, the Percent Effect in assay [1] is -0.381%; in assay [2] it was 1.33%; in assay [3] it was 3.83%; in assay [4], 7.06%; in [5], -5.89%; in [6], -17.1%. For the same molecule, the Percent Effect in assay [7] is 16.1%; in assay [8], 0.421%; in [9], 0%; in assay [10], 2.56%; in assay [11], -11.2%.
For the molecule `CC(C)COC(C)C(=O)N1CCN(S(C)(=O)=O)CC1` (stereo not drawn), the Percent Effect in assay [1] is -3.12%; in assay [2], 8.22%; in assay [3], -1.38%; in assay [4], 2.29%; in assay [5], 3.53%; in [6] it was 1.36%. The Percent Effect in assay [7] is 8.34%; in assay [8], -1.94%; in [9], 4.3%; in assay [10], 20%; in [11], -4.42%.
Regarding `Cc1nnc(N2CC[C@H](OCC3CC3)[C@@H](Cc3ccccc3)C2)s1`, the Percent Effect in assay [1] was -2.17%; in [2], -5.33%; in [3], 8.54%; in assay [4] it was 9.81%; in [5] it was 5.99%; in assay [6] it was -31.7%. Besides, the Percent Effect in assay [7] was 7.01%; in assay [8] it was -7.72%; in assay [9] it was 0%; in assay [10], 5%; in assay [11] it was -3.2%.
As to `Cc1cccc(N2CC[C@@H]3CN(C(=O)c4ccco4)CCO[C@@H]3C2)n1`, the Percent Effect in assay [1] was -3.29%; in assay [2], 10.7%; in [3], 10.8%; in assay [4], 3.1%; in assay [5], -3.15%; in assay [6], 4.89%. Further, the Percent Effect is 9.78% in assay [7]; 6.1% in [8]; 7.45% in assay [9]; 14.1% in [10]; -6.54% in assay [11].
`CCCc1cc(NC2CCc3ncnn3C2)n2ncnc2n1` (stereo not drawn): the Percent Effect was -4.43% in assay [1]; 5.48% in assay [2]; 7.3% in assay [3]; -5.57% in assay [4]; -2.74% in [5]; -0.455% in [6]. In addition, the Percent Effect in assay [7] is 10.1%; in assay [8] it was 17.2%; in assay [9], 2.15%; in assay [10] it was 7.5%; in assay [11] it was -3.04%.
